The source of these data is PubChem BioAssay (NCI).

Test systems include SK-MEL-2 melanoma; EKVX NSCLC; SN12C renal; UO-31 renal; TK-10 renal; ACHN renal; A498 renal; CCRF-CEM leukemia; MOLT-4 leukemia; SR leukemia.
What all share (test): NCI-60 one-dose screen, 48 h (100 = growth as untreated, 0 = no growth, -100 = all killed)
What all share (conditions): 10 µM unless noted

SMILES strings stand for the structures. About 83,000 compounds went through this panel and 20% of them were active in at least one assay; those are over-represented in the sample as a whole.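 Method: cells in 96-well plates; compound added at one concentration; 48 h incubation; percent growth measured; values under 10 scored active.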 Values without a mark were called inactive. Calls of active or inactive are those of the source.

Consider `CCC[S@@](=O)c1ccc2nc(NC(=O)OC)[nH]c2c1`, for which the growth in the experiment with SK-MEL-2 melanoma is 95.1%; with EKVX NSCLC, 90.2%; with SN12C renal, 96.4%; in the experiment with UO-31 renal, 90.9%; in the experiment with TK-10 renal it was 91.9%; in the experiment on ACHN renal, 102%. Also, the growth was 87.6% in the experiment on A498 renal, 86.4% with CCRF-CEM leukemia, 74.5% with MOLT-4 leukemia and 41.6% in the experiment on SR leukemia.

For `COc1ccc(C(=S)c2cc(OC)c(OC)c(OC)c2)cc1OC(=O)CCl`, the growth in the experiment with SK-MEL-2 melanoma is 41.9%; in the experiment with EKVX NSCLC, 71.8%; in the experiment on SN12C renal it was 34.6%; with UO-31 renal, 45.5%; in the experiment on TK-10 renal it was 65.2%; in the experiment on ACHN renal it was 41.9%. Besides, the growth is 16% in the experiment on A498 renal, 14.3% in the experiment with CCRF-CEM leukemia, 15.3% with MOLT-4 leukemia and 11% with SR leukemia.

In the case of `NCCN1CCNCC1`, the growth is 111% in the experiment on SK-MEL-2 melanoma; 114% in the experiment on EKVX NSCLC; 92% in the experiment on SN12C renal; 90.7% in the experiment on UO-31 renal; 106% in the experiment on TK-10 renal; 106% with ACHN renal. The growth in the experiment with A498 renal is 92.9%; with CCRF-CEM leukemia it was 97%; in the experiment on MOLT-4 leukemia, 102%; with SR leukemia, 99.7%.

With `COc1cccc(NC(=O)Nc2ccc(Oc3ncnc4[nH]c(C)c(C)c34)cc2)c1`, the growth was 100% in the experiment with SK-MEL-2 melanoma; 102% in the experiment with EKVX NSCLC; 74.5% in the experiment on SN12C renal; 86.1% in the experiment with UO-31 renal; 114% with TK-10 renal; 73.6% with ACHN renal. Moreover, the growth with A498 renal was 106%; with CCRF-CEM leukemia, 76.4%; in the experiment with MOLT-4 leukemia it was 56.9%; with SR leukemia, 10.5%.

In the case of `CC(=O)O[C@@H]1C[C@]2(C)[C@H]3[C@H](O)C[C@@H]4C5=CC(C)(C)CC[C@]5(C)CC[C@@]4(C)[C@]3(C)CC[C@H]2C(C)(C)[C@H]1O`, the growth with SK-MEL-2 melanoma was 107%; with EKVX NSCLC it was 96.5%; with SN12C renal, 99.9%; in the experiment with UO-31 renal, 84.1%; with TK-10 renal, 104%; with ACHN renal, 102%. In addition, the growth was 119% in the experiment with A498 renal, 106% in the experiment with CCRF-CEM leukemia, 87.1% in the experiment on MOLT-4 leukemia and 87.1% in the experiment on SR leukemia.

Consider `C#C[C@@]1(O)[C@@H](CO)O[C@@H](n2cc(I)c3c(N)ncnc32)[C@@H]1O`, for which the growth is -27.6% (active) with SK-MEL-2 melanoma; -19.2% (active) in the experiment with EKVX NSCLC; 6.87% (active) in the experiment with SN12C renal; -14.8% (active) in the experiment with UO-31 renal; 23.4% in the experiment with TK-10 renal; 5.08% (active) in the experiment with ACHN renal. Besides, the growth is -86.5% (active) in the experiment with A498 renal, 6.77% (active) with CCRF-CEM leukemia, -18.8% (active) in the experiment on MOLT-4 leukemia and -1.14% (active) in the experiment with SR leukemia.

As for `CCOc1ccccc1C(=O)/C=C/c1cc2ccccc2[nH]c1=O`, the growth with SK-MEL-2 melanoma was 4.96% (active); in the experiment with EKVX NSCLC, -1.6% (active); in the experiment with SN12C renal, -20.9% (active); in the experiment with UO-31 renal, -97.7% (active); in the experiment on TK-10 renal, 15%; in the experiment on ACHN renal, -5.01% (active). Also, the growth in the experiment on A498 renal is -14.7% (active); in the experiment on CCRF-CEM leukemia it was -0.719% (active); in the experiment on MOLT-4 leukemia it was 5.16% (active); with SR leukemia, 4% (active).

`CC1=C(CCCOC(=O)NCCCl)C2=C(C)C3(CC3)[C@@](C)(O)C(=O)C2=C1`: the growth in the experiment with SK-MEL-2 melanoma was 14.5%; with EKVX NSCLC, 54.3%; in the experiment on SN12C renal it was 45.7%; with UO-31 renal, -42.1% (active); in the experiment on TK-10 renal, 9.96% (active); with ACHN renal, 5.75% (active). The growth is -9.87% (active) in the experiment with A498 renal, 79.9% in the experiment with CCRF-CEM leukemia, 70.4% with MOLT-4 leukemia and 82.9% in the experiment on SR leukemia.

As to `COC(=O)CCc1n(Cc2ccc3ccccc3c2)c2ccccc2[n+]1Cc1ccc2ccccc2c1`, the growth in the experiment on SK-MEL-2 melanoma is -56.2% (active); in the experiment with EKVX NSCLC it was 42.1%; in the experiment on SN12C renal it was 7.8% (active); in the experiment on UO-31 renal it was 78.9%; in the experiment on TK-10 renal it was -5.81% (active); with ACHN renal, 86.8%. Further, the growth with A498 renal was 8.46% (active); in the experiment on CCRF-CEM leukemia, 9.86% (active); with MOLT-4 leukemia, 3.6% (active); in the experiment on SR leukemia it was -47.7% (active).

Regarding `C=C(C)[C@@H]1CC[C@]2(C(=O)O)CC[C@]3(C)[C@H](CC[C@@H]4[C@@]5(C)C[C@@H](CC#Cc6ccccc6C)C(=O)C(C)(C)[C@@H]5CC[C@]43C)[C@@H]12`, the growth in the experiment with SK-MEL-2 melanoma was 41.1%; with EKVX NSCLC, 28.1%; in the experiment on SN12C renal it was 37.8%; in the experiment with UO-31 renal it was 29.4%; in the experiment with TK-10 renal it was 27.3%; with ACHN renal, 29.4%. The growth in the experiment with A498 renal is 10.7%; in the experiment with CCRF-CEM leukemia, 31.1%; in the experiment with MOLT-4 leukemia, 13.3%; in the experiment with SR leukemia, 23%.

Take `Cc1c(Cl)cccc1NC(=O)c1sc2nc3c(cc2c1N)CCCCC3`: the growth is 48.5% in the experiment on SK-MEL-2 melanoma; 42.2% in the experiment with EKVX NSCLC; 44.9% in the experiment with SN12C renal; 55.2% in the experiment with UO-31 renal; 65.6% in the experiment with TK-10 renal; 62.5% in the experiment with ACHN renal. The growth in the experiment with A498 renal was -3.71% (active); in the experiment on CCRF-CEM leukemia, 9.59% (active); in the experiment with MOLT-4 leukemia, 14.4%; in the experiment on SR leukemia it was 12.8%.

In the case of `Cn1cc(-c2ccc3c(c2)ncn3-c2ccc(CC(=O)Nc3cc(C(C)(C)C)on3)cc2)cn1`, the growth is 23.4% in the experiment with SK-MEL-2 melanoma; 20.5% in the experiment on EKVX NSCLC; 13.1% in the experiment with SN12C renal; 3.88% (active) in the experiment with UO-31 renal; -8.53% (active) in the experiment with TK-10 renal; 6.24% (active) in the experiment on ACHN renal. Further, the growth is -47.1% (active) with A498 renal, 57.7% in the experiment with CCRF-CEM leukemia, 27.4% in the experiment on MOLT-4 leukemia and 18.8% in the experiment with SR leukemia.

Consider `C[C@]12CC[C@@H]3c4ccc(O)cc4CC[C@H]3[C@@H]1C[C@H](O)C2`, for which the growth was 82.4% in the experiment on SK-MEL-2 melanoma; 44% in the experiment on EKVX NSCLC; 71.6% in the experiment on SN12C renal; 71.4% in the experiment on UO-31 renal; 96.4% with TK-10 renal; 99.7% with ACHN renal. The growth in the experiment with A498 renal was 44.6%; with CCRF-CEM leukemia, 52.7%; in the experiment with MOLT-4 leukemia, 47.5%; in the experiment on SR leukemia it was 25.4%.
